Mito fusion act – blocks mitochondrial division or promotes mitochondrial fusion. S. cerevisiae fusion-defective mutant growth rescue, CellTiterGlo 48 h. Potency, µM (top dose mostly 46.1 µM), most hits filed as activators. hit rate 0.23% among 320,000. AID 485298; further: nearly all actives have a fitted effect of over 45% in size
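Yeast fusion mutant, YPEG (non-fermentable carbon), compound, 48 h at 37C non-permissive; CellTiterGlo added, 10 min RT, luminescence read. Rescued growth = division inhibition.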
Abeta rescue – restores growth of yeast expressing A-beta42 peptide. hit rate 0.063% among 410,000. yeast expressing A-beta42, growth rescue, OD600, 48 h; response scale: 0% DMSO, 100% iron-clioquinol control. AID 1347071. Potency, µM (titrated, usually from 46.1 µM), usual class: activators; further: nearly all actives have a fitted effect of over 55% in size
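Yeast growth medium received pinned compounds, then yeast cells expressing toxic A-beta were added; plates incubated at 30 C for 48 hr. Growth read as absorbance at 600 nm, normalized to DMSO and equimolar FeCl3 plus clioquinol controls.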
TDP-43 yeast inh – rescues yeast growth from TDP-43 toxicity; Potency, µM (doses to about 46.1 µM), hits mostly activators; hit rate 1.8% among 410,000; TDP-43 expressing yeast growth rescue, BacTiter-Glo, 24 h; further: nearly all actives have a fitted effect of over 50% in size
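Growth rescue of TDP-43-toxic yeast measured as ATP luminescence (BacTiter-Glo). Cells grown to mid-log in raffinose, induced in galactose at OD600=0.02, exposed to compound 24 hr at 30 deg C.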
aSyn yeast inh – alpha-synuclein toxicity inhibition in yeast. Potency, µM (doses to about 46.1 µM), hits mostly activators. Yeast expressing alpha-synuclein, growth rescue, BacTiter-Glo, 24 h. hit rate 0.14% among 370,000. AID 652106; further: nearly all actives have a fitted effect of over 65% in size
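Screening used galactose-induced yeast with toxic alpha-synuclein levels, exposed to compound for 24 hr at 30 deg C. Cell growth, read with BacTiter-Glo luminescence, gave the measured signal.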
FUS yeast rescue – rescues growth of FUS-expressing yeast | S. cerevisiae FUS-expressing, growth rescue, OD600, 24 h | Potency, µM (highest dose often 76.6 µM), most hits filed as activators | hit rate 0.24% among 390,000 | AID 1347120; further: nearly all actives have a fitted effect of over 55% in size
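Restored growth of FUS-toxic S. cerevisiae, read as 600 nm absorbance after 24 h at 30C in galactose medium (starting OD 0.005). Controls CP55940 and DMSO.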
Large screens that a line does not name were inactive. Shown are actives, neighbours in structure and some others; about 2.2% of the full set was active somewhere. The call rests on the fitted dose curve; in most records, active means well fitted curve in the direction sought with a large enough effect; inconclusive means small, poorly fitted or top-dose-only effect, or another doubt; inactive means no such curve, though single readings can be large; an effect the other way counts as inactive or inconclusive.

CCOc1ccc(C(=O)Nc2ccccc2CC)cc1[N+](=O)[O-]	Abeta rescue inconclusive, TDP-43 yeast inh 28µM
COc1cc(SC)ccc1C(=O)N1CCN(c2ccccc2F)CC1	TDP-43 yeast inh 11µM
Cc1noc(NS(=O)(=O)c2ccc(N/C=C\C(=O)c3ccncc3)cc2)c1C	none
C=CCS(=O)(=O)c1nc2ccccc2s1	TDP-43 yeast inh 22.4µM
C#CCN(C[C@@H]1[C@@H](OC(=O)Nc2cccs2)[C@@H](OC(=O)Nc2cccs2)Cn2c(=O)n(CCCCCC)c(=O)n21)S(=O)(=O)c1ccc(C)cc1	FUS yeast rescue inconclusive (no result: Mito fusion act)
OC(c1cccnc1)c1nc(/C=C/c2ccc(C(F)(F)F)cc2)cs1 (stereo not given)	none (no result: Mito fusion act)
N#Cc1sc(NCc2cccc(Cl)c2)nc1Cl	TDP-43 yeast inh 14.1µM
NC(=O)CSc1nc2ccc([N+](=O)[O-])cc2[nH]1	Mito fusion act 14µM
O=C(Nc1ccc(F)cc1)C(c1cc2ccccc2o1)N1CCN(C(=O)c2ccco2)CC1 (stereo not given)	FUS yeast rescue 22µM (no result: Mito fusion act)
CCOC(=O)CC[C@H]1CC[C@]2(CCCN(C(=O)c3cccnc3)C2)O1	none (no result: Mito fusion act, Abeta rescue, TDP-43 yeast inh, aSyn yeast inh)
CN(C)C(=O)C12CCC(C)(C(=O)C1Br)C2(C)C (stereo not given)	none
O=c1c2ccccc2nc(-c2ccccc2)n1Cc1ccccc1	Mito fusion act inconclusive, TDP-43 yeast inh 22µM
O=C(Oc1ccc2c(c1)OCO2)C12CC3CC(CC(C3)C1)C2	TDP-43 yeast inh inconclusive
COc1cccc(/C=C2\SC(=S)N(NS(=O)(=O)c3ccc(C)cc3)C2=O)c1OC	Mito fusion act 5µM (no result: Abeta rescue, TDP-43 yeast inh, aSyn yeast inh, FUS yeast rescue)
O=C(Nc1ccccc1)N(Cc1cccc(Cl)c1)c1ccccn1	Abeta rescue inconclusive, TDP-43 yeast inh inconclusive (no result: Mito fusion act, aSyn yeast inh)
COc1cccc2c1C(=O)/C(=C\c1ccc(N(C)C)cc1)C2	none (no result: Mito fusion act, Abeta rescue, TDP-43 yeast inh, FUS yeast rescue)
CCCC(=O)OC12CCCN(C1)/C(=C/c1cccc(N(C)C)c1)C2 (stereo not given)	none (no result: Mito fusion act, Abeta rescue, TDP-43 yeast inh, aSyn yeast inh)
CC(C)(C)C(=O)Nc1cc(S(=O)(=O)Nc2ccc(Cl)cc2)ccc1Cl	Mito fusion act 18µM
Cc1ccc(Cl)cc1N1CCN(c2nc3ccc(C(=O)c4ccccc4)cc3n3cnnc23)CC1	none (no result: Mito fusion act, aSyn yeast inh)
Cc1noc(NS(=O)(=O)c2ccc(N/C=C/C(=O)c3cccnc3)cc2)c1C	aSyn yeast inh 20µM
O=[N+]([O-])c1ccc(Nc2cccc(F)c2)nc1	TDP-43 yeast inh 12.6µM
Cc1ccc(-c2cc(-c3ccc(F)cc3)nc(N)c2C#N)o1	none
Cc1ccc(CNC(=O)CCS(=O)(=O)c2cc(Br)cc3c2N(C(=O)C2CC2)CC3)cc1	FUS yeast rescue inconclusive (no result: Mito fusion act, aSyn yeast inh)
COc1ccc(CCNC(=O)c2cc(=O)[nH]c3ccc(Br)cc23)cc1OC	none
O=C(COC(=O)c1ccccc1OCCOc1ccccc1)Nc1ccc(Br)cc1	none (no result: Mito fusion act, Abeta rescue, TDP-43 yeast inh, FUS yeast rescue)
Cc1nn(C(=O)CNS(=O)(=O)c2ccccc2)c(C)c1Sc1ccc(Cl)cc1	TDP-43 yeast inh 16µM (no result: FUS yeast rescue)
COC[C@H]1CCCN1c1ccc2c(c1)O[C@H](C)CCN(C1CC1)S2(=O)=O	none (no result: Mito fusion act, Abeta rescue, TDP-43 yeast inh, aSyn yeast inh)
Cc1c(C(=O)N2c3ccccc3CC2C)oc2ccccc12 (stereo not given)	none
Cc1ccccc1OCC(=O)Nc1ccc2[nH]ncc2c1	TDP-43 yeast inh 13µM
O=C(COC(=O)/C=C/c1ccc(F)cc1)Nc1ccc(S(=O)(=O)N2CCOCC2)cc1	none (no result: Mito fusion act, FUS yeast rescue)
CC(C)CC(O)C1CCN(C(=O)CCc2nnc(-c3ccccc3)o2)CC1 (stereo not given)	none
Cc1ccc(N2C(=O)[C@@H]3CSC(c4ccc(F)cc4)N3C2=O)cc1 (stereo not given in full)	TDP-43 yeast inh inconclusive (no result: Mito fusion act, aSyn yeast inh)
COc1cc(OC)c(C2SCCCS2)cc1OC	TDP-43 yeast inh 35µM (no result: FUS yeast rescue)
CCCC1(c2ccccc2)NC(=O)N(CC(=O)c2[nH]c(C)c(C(=O)OCC)c2C)C1=O (stereo not given)	FUS yeast rescue 22µM
N#Cc1cn(CCOc2ccc(F)cc2)c2ccccc12	Abeta rescue inconclusive, TDP-43 yeast inh 20µM
CCOC(=O)C1CC(c2ccc(Cl)cc2)=NNC1=O (stereo not given)	none
COc1cccc(Cn2ncc3c4sc(S(C)=O)cc4n(C)c3c2=O)c1 (stereo not given)	none (no result: Mito fusion act, Abeta rescue, TDP-43 yeast inh, aSyn yeast inh)
Cc1ccccc1NC(=O)CSc1nc(-c2ccccc2)cn1-c1ccccc1F	none (no result: Mito fusion act, aSyn yeast inh)
O=C(/C=C/c1ccccc1)C1=C(O)C(=O)N(CCO)C1c1cccc([N+](=O)[O-])c1 (stereo not given)	none
CCN(CC(=O)Nc1ccc(NC(C)=O)cc1)C(=O)/C=C/c1cn(-c2ccccc2)nc1-c1ccc(F)cc1	none
COc1cccc(-c2nc(C(=O)NCC3CCCO3)cc3c2[nH]c2ccccc23)c1 (stereo not given)	TDP-43 yeast inh 20µM, aSyn yeast inh inconclusive
O=C1NN=C(c2ccc(Cl)cc2)CC1c1cccc(Br)c1 (stereo not given)	TDP-43 yeast inh 13µM, aSyn yeast inh inconclusive

Bioassay records from PubChem.
